Assay [1] has as its system Wnt5a (protein binding on small-molecule microarray). The experiment in a line: small molecules binding Wnt5a protein – biophysical, small-molecule microarray, 635/667 nm fluorescence, primary screen (AID 1142).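 Note: fluorescence read at 667 nm with signal to noise per printed feature.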 To be noted: 635 nm fluorescence, higher = more signal.
Assay [2] is described as follows: ATP-based viability of Huh7 replicon cells – cell-based, CellTiter-Glo luminescence, basal, 48 h, cytotoxicity control for HCV replication inhibitor project, primary screen (AID 1143).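 Note: Huh7 hepatoma cells carrying a hepatitis C replication reporter with no stimulus; test concentration not given here.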 To be noted: higher = more signal, called active from +8 up or from −8 down. For orientation: Replicon systems follow genome replication, usually without infectious particles.
Assay [3] can be described thus: Pseudomonas biofilm growth suppression – PAO1 strain, BacTiter-Glo luminescence, LB-PBS, primary screen (AID 1144). The following applies: P. aeruginosa PAO1 biofilm, 12 h, higher = more signal.
Assay [4] can be described thus: basal CRE-LacZ reporter activity in PC12 – cell-based, unstimulated, primary screen (AID 1145). To be noted: no forskolin, luminescence, 4.5 h, higher = more signal, called active from +8 up or from −8 down.
A short description of assay [5]: forskolin-driven CRE-LacZ activity in PC12 – cell-based, CRE-LacZ reporter, forskolin-stimulated, primary screen (AID 1146).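 Note: PC12 cells with 6xCRE LacZ reporter stimulated by forskolin 10 µM; beta-galactosidase reporter signal reflecting CREB driven transcription.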 The following applies: luminescence, 4.5 h, higher = more signal, called active from +8 up or from −8 down.
Assay [6] deals with Streptavidin (Streptomyces avidinii) (UniProt P22629). The experiment in a line: compounds binding control protein streptavidin – biophysical, small-molecule microarray, 635/667 nm fluorescence, artefact control for SMM compound annotation, primary screen (AID 1147).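 Note: signal reflects streptavidin binding to arrayed compounds as a control protein.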 The following applies: higher = more signal.
Sequence of Streptavidin (Streptomyces avidinii) (P22629 whole entry, looked up): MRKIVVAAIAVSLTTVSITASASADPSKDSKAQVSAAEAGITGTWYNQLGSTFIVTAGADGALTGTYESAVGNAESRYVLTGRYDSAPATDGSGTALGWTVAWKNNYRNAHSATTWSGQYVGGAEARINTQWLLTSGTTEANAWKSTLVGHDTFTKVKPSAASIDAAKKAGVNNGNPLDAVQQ
Assay [7] is described as follows: probe aInhba binding on compound microarray – biochemical, small-molecule microarray, 635/667 nm fluorescence, primary screen (AID 1148).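 Note: score merges 667nm spot fluorescence with signal-to-noise for antibody binding to printed compounds.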 The following applies: higher = more signal.
Assay [8] deals with Torsin-1A (Homo sapiens) (UniProt O14656). The assay can be described thus: TOR1A wild-type binding on microarray – cell lysate, small-molecule microarray, lysate, 635/667 nm, primary screen (AID 1149). To be noted: COS7 hTOR1A-WT lysate, 635 nm fluorescence, higher = more signal.
Sequence of Torsin-1A (Homo sapiens) (O14656 whole entry, looked up): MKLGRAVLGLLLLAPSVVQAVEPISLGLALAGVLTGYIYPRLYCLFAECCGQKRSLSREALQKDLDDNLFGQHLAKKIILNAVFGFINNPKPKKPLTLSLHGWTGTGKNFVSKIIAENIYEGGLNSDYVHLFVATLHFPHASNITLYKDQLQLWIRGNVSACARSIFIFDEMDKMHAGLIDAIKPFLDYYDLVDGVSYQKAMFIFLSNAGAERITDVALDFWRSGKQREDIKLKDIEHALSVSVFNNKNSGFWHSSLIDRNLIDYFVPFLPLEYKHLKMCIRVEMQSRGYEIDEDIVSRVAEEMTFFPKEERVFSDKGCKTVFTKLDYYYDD
Assay [9] shares this target. The assay can be described thus: torsin A mutant lysate binding on microarrays – cell lysate, small-molecule microarray, COS7 lysate, 635/667 nm fluorescence, primary screen (AID 1150).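 Note: score pools 667 nm emission and signal to noise measuring lysate protein binding.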 To be noted: COS7 hTOR1A mutant lysate, 635 nm fluorescence, higher = more signal.
The subject of assay [10] is Sonic hedgehog protein (Shh). The assay can be described thus: Sonic hedgehog microarray binding compounds – biochemical, small-molecule microarray, 635/667 nm fluorescence, primary screen (AID 1151).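 Note: Shh protein binding to compounds spotted on small-molecule microarray slides; score combines spot fluorescence intensity with signal-to-noise across triplicate slides.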 The following applies: 635 nm fluorescence, higher = more signal.
Assay [11] can be described thus: optical density shifts of acrAB sulA E. coli – strain DRC41, OD650, 48 h, E. coli filamentation inducer project, primary screen (AID 1152).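 Note: E. coli MC1000 strain DRC41 lacking acrAB efflux pump and sulA.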 To be noted: higher = more signal, called active from +8 up or from −8 down.
Assay [12] is described as follows: probe aLefty1 binding on compound microarray – biochemical, small-molecule microarray, 635/667 nm fluorescence, primary screen (AID 1153).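 Note: score merges spot fluorescence with signal-to-noise ratio from the scanned slide images.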 The following applies: higher = more signal.
The nature of assay [13]: plasmodial surface anion channel blockers, osmotic lysis – cell-based, P. falciparum Indochina, OD700, 1 h, primary screen (AID 1154). The following applies: P. falciparum Indochina infected RBC osmotic lysis, higher = more signal, called active from +8 up or from −8 down.
Assay [14] in a line: plasmodial surface anion channel blockers, osmotic lysis – cell-based, P. falciparum Indochina, OD700, 2 h, primary screen (AID 1155).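 Note: lysis reports solute entry through the parasite surface anion channel PSAC.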 To be noted: P. falciparum Indochina infected erythrocytes, higher = more signal, called active from +8 up or from −8 down.
Assay [15] can be described thus: changes in parasitized red cell lysis, either direction – P. falciparum Indochina, OD700, 3 h, PSAC antagonist project, primary screen (AID 1156). To be noted: P. falciparum-infected erythrocytes, osmotic lysis, higher = more signal, called active from +8 up or from −8 down.
Assay [16] is described as follows: plasmodial surface anion channel blockers, osmotic lysis – cell-based, P. falciparum Indochina, OD700, 18 h, primary screen (AID 1157). To be noted: P. falciparum Indochina infected erythrocytes, osmotic lysis OD700, 18 h; higher = more signal, called active from +8 up or from −8 down.
Assay [17] in a line: S6 kinase pathway phospho-S6 level changes – cell-based, A549, cytoblot, luminescence, serum-stimulated, primary screen (AID 1158).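 Note: serum-stimulated A549 lung adenocarcinoma cells; signal is phosphorylated S6 detected by cytoblot immunostaining with HRP secondary.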 The following applies: 5 h, higher = more signal.
The target in assay [18] is NADPH oxidase 2 (Homo sapiens) (UniProt P04839). The experiment in a line: compounds shifting NOX2 Amplex Red fluorescence – cell-based, HEK293-NOX2, PMA-stimulated, NOX inhibitor project, primary screen (AID 1159). Note: test concentration not given here. The following applies: 45 min, higher = more signal, called active from +8 up or from −8 down.
Sequence of NADPH oxidase 2 (Homo sapiens) (P04839 whole entry, looked up): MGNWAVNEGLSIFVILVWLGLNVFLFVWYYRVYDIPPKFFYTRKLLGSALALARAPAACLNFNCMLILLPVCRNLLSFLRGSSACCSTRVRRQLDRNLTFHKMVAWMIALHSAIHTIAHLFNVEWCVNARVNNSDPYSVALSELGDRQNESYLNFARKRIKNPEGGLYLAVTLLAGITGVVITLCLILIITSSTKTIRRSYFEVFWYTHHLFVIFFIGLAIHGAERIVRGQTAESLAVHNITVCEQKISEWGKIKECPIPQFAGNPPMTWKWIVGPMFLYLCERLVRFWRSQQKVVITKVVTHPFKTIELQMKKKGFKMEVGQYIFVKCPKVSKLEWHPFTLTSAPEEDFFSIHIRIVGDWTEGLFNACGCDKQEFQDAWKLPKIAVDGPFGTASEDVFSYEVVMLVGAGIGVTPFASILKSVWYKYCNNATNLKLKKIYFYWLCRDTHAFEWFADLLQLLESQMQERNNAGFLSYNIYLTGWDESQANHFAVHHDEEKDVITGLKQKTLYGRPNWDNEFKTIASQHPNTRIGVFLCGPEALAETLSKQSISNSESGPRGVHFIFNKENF
Assay [19] has as its target NADPH oxidase 4 (Homo sapiens) (UniProt Q9NPH5). The assay can be described thus: compounds shifting NOX4 Amplex Red fluorescence – cell-based, HEK293-NOX4, tetracycline-induced, NOX inhibitor project, primary screen (AID 1160). To be noted: HEK293-NOX4, Amplex Red H2O2 fluorescence, 45 min; higher = more signal, called active from +8 up or from −8 down.
Assay [20] deals with NADPH oxidase 5 (Homo sapiens) (UniProt Q96PH1). The assay can be described thus: compounds shifting NOX5 Amplex Red fluorescence – cell-based, HEK293-NOX5, NOX inhibitor project, primary screen (AID 1161). To be noted: HEK293-NOX5, ionomycin, 45 min, higher = more signal.
Sequence of NADPH oxidase 5 (Homo sapiens) (Q96PH1 whole entry, looked up): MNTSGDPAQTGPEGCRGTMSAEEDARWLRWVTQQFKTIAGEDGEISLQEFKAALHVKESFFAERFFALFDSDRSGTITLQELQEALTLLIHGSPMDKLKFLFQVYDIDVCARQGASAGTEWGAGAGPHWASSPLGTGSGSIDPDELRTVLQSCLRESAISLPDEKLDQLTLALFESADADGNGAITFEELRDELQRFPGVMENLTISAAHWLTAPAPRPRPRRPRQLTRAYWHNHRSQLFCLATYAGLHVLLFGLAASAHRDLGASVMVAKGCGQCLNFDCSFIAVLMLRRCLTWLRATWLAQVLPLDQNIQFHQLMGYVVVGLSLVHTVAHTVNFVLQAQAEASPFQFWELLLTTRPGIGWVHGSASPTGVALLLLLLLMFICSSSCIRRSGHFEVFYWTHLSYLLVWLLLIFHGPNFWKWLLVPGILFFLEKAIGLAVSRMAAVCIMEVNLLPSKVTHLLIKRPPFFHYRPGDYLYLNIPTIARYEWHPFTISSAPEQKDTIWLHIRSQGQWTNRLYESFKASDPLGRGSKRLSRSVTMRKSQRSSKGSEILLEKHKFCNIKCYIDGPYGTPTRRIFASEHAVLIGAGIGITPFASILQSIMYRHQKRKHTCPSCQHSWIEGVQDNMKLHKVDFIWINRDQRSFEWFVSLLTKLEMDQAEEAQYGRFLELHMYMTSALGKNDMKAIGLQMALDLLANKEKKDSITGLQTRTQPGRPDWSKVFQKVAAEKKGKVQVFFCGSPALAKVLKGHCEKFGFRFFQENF

Calls of active or inactive are those of the source. Unless noted, the rule behind the calls is not given here.

Sequence of NADPH oxidase 4 (Homo sapiens) (Q9NPH5 whole entry, looked up): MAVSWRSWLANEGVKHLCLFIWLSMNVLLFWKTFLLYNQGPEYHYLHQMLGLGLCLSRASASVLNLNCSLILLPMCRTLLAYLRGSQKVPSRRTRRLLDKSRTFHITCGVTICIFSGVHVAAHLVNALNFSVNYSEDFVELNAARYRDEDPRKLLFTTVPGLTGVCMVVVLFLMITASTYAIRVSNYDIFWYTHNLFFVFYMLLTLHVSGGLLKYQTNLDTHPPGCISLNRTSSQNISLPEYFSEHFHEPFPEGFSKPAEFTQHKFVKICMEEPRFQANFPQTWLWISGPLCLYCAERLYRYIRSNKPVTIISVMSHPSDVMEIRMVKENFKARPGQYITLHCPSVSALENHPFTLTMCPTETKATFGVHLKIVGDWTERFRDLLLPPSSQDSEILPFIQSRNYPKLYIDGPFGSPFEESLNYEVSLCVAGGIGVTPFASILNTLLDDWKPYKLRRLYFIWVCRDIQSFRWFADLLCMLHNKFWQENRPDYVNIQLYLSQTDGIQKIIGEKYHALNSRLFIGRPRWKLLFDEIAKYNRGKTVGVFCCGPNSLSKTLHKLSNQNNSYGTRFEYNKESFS

Regarding `C=CC[C@@H]1C=CC(ON=C(C)C)[C@@H](CO)O1` (stereo not given in full), the composite z-score is -0.174 in assay [1]; 0.543 in assay [6]; 0.0357 in [7]; 0.193 in the assay with Torsin-1A (Homo sapiens) [8]; -0.611 with Torsin-1A (Homo sapiens) [9]; -0.117 in [10]. Besides, the composite z-score in assay [12] is -0.147. Besides, the z-score in assay [2] was 0.28 (inactive); in [3], 0.0414 (inactive); in assay [4], -1.13 (inactive); in assay [5] it was -0.92 (inactive); in assay [11], -1.85 (inactive); in assay [13] it was 0.42 (inactive). The z-score is 0.81 (inactive) in [14]; -0.316 (inactive) in assay [15]; 0.195 (inactive) in [16]; -0.0323 in assay [17]; -0.202 (inactive) in assay [18]; -0.173 (inactive) in assay [19]. The z-score in assay [20] was 0.264.
In the case of `CCOC(=O)CCN1C(=O)[C@H]2[C@H]3[C@H](O)[C@H](O)CC(=NNC(=O)OCC)[C@H]3CC[C@H]2C1=O`, the composite z-score was -0.034 in [1]; -0.58 in assay [6]; -0.24 in assay [7]; 0.0668 with Torsin-1A (Homo sapiens) [8]; 0.204 with Torsin-1A (Homo sapiens) [9]; 1.1 in assay [10]. This compound also gave a composite z-score in assay [12] of -0.0611. Further, the z-score in assay [2] is -1.63 (inactive); in assay [3] it was 1.25 (inactive); in assay [4], -0.202 (inactive); in assay [5], 0.531 (inactive); in assay [11], -0.793 (inactive); in [13] it was 3.88 (inactive). The z-score in [14] was 0.635 (inactive); in assay [15], 1 (inactive); in [16] it was 1.07 (inactive); in [17] it was -0.242; in assay [18], 0.415 (inactive); in assay [19] it was -0.702 (inactive). In [20], the z-score was -4.72.
For `O=C1[C@H]2[C@H]3[C@H](O)[C@H](O)CC(=NOC[C@@H](O)COCc4ccco4)[C@@H]3CC[C@H]2C(=O)N1Cc1ccc2c(c1)OCO2`, the composite z-score was 0.0191 in assay [1]; -0.436 in assay [6]; -0.218 in assay [7]; 3.38 with Torsin-1A (Homo sapiens) [8]; 3 with Torsin-1A (Homo sapiens) [9]; 1.55 in assay [10]. In assay [12], the composite z-score is -0.0984. Moreover, the z-score is -0.0292 (inactive) in assay [2]; 0.878 (inactive) in assay [3]; -0.0199 (inactive) in [4]; 0.506 (inactive) in assay [5]; 1.56 (inactive) in assay [11]; 30 (active) in assay [13]. Also, the z-score in [14] was 4.77 (inactive); in [15], 0.826 (inactive); in assay [16], 1.01 (inactive); in assay [17], 0.236; in [18], -2.68 (inactive); in [19], 0.499 (inactive). The z-score in assay [20] was found to be 0.351.
Turning to `CCN1C(=O)[C@H]2[C@H]3[C@H](O)[C@H](O)CC(=NO[C@H](C)c4cn([C@@H]5COC[C@H]5O)nn4)[C@@H]3CC[C@H]2C1=O`, the composite z-score is 0.0122 in assay [1]; 0.079 in assay [6]; -0.0468 in assay [7]; 0.174 with Torsin-1A (Homo sapiens) [8]; 0.0806 with Torsin-1A (Homo sapiens) [9]; 0.0707 in assay [10]. Also, in assay [12], the composite z-score is -0.322. Moreover, the z-score in [2] is 0.654 (inactive); in [3] it was -0.332 (inactive); in assay [4] it was 0.0013 (inactive); in assay [5], 0.446 (inactive); in assay [11] it was -0.712 (inactive); in assay [13], 2.21 (inactive). For the same compound, the z-score in assay [14] was 0.76 (inactive); in [15], 0.436 (inactive); in assay [16] it was 0.564 (inactive); in assay [17], -0.582; in assay [18] it was 0.477 (inactive); in assay [19] it was 0.226 (inactive). The z-score in [20] was 0.919.
Regarding `COC(=O)CC=C[C@@H](C)[C@@H](C=NOC[C@@H](C)[C@H](OCc1ccccc1)C(C)C)NS(=O)(=O)c1ccc(C)cc1`, the composite z-score in assay [1] is -0.122; in assay [6] it was -0.784; in assay [7] it was -0.29; with Torsin-1A (Homo sapiens) [8] it was 0.331; with Torsin-1A (Homo sapiens) [9] it was 0.0147; in [10] it was 0.587. The compound also returned a composite z-score in assay [12] of -0.0011. Moreover, the z-score in [2] was -0.7 (inactive); in [3], 0.904 (inactive); in assay [4] it was 2.87 (inactive); in assay [5] it was 0.447 (inactive); in assay [11], -0.795 (inactive); in assay [13] it was 2.91 (inactive). Besides, the z-score in [14] was 0.988 (inactive); in [15], 1.2 (inactive); in assay [16] it was 0.808 (inactive); in assay [17], -0.222; in [18] it was 0.787 (inactive); in [19] it was -0.183 (inactive). In assay [20], the z-score was -1.19.

The record behind these values is PubChem BioAssay.
